# According to article PMC8384837, “Expanding the binding specificity for RNA recognition by a PUF domain”:
# Positions count from the first letter of the chain named.
# Columns and labels:
# Test in all cases: yeast three-hybrid, YBZ-1, SC-Leu-His + 0.5 mM 3-AT, 4 days
# Details in all cases: tags: N-Gal4 AD-HA kept; label: inside an RPR1-promoter hybrid RNA with tandem MS2 sites; ssRNA
# PUM1 PUF domain R3-RTM = PUM1 PUF domain R3-RTM (Homo sapiens, UniProt Q14671 828-1176, C935R;R936T;Q939M)
# How it was run: (§1)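 Pumilio-1 PUF domain libraries, randomized (NNK) at the three base-contacting residues of each repeat, were co-expressed with matching RNA elements from a centromeric plasmid in strain YBZ-1 (LexA–MS2 coat fusion, HIS3 reporter). Transformants were plated on SC-Leu (input) and SC-Leu-His + 0.5 mM 3-AT (selection) for four days, and repeat regions were PCR-amplified and Illumina-sequenced. The interaction score is the log2 change in variant frequency from input to selection, with pseudocount 1 where absent.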
# PUM1 PUF domain R3-EWA = PUM1 PUF domain R3-EWA (Homo sapiens, UniProt Q14671 828-1176, C935E;R936W;Q939A)
# PUM1 PUF domain R3-EWA, sequence (Q14671 828-1176 C935E/R936W/Q939A): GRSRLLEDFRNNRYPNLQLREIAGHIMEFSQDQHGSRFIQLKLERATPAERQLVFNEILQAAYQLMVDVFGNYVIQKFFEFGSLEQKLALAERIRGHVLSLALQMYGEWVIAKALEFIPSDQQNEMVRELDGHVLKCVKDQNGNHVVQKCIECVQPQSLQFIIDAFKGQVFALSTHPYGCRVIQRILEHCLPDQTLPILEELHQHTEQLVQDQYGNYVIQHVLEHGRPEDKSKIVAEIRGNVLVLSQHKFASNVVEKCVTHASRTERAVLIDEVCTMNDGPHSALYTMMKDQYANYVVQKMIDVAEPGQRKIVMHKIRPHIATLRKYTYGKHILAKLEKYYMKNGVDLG
# How it was run: as §1
# PUM1 PUF domain R3-KFN = PUM1 PUF domain R3-KFN (Homo sapiens, UniProt Q14671 828-1176, C935K;R936F;Q939N)
# How it was run: as §1
# PUM1 PUF domain R3-IFK = PUM1 PUF domain R3-IFK (Homo sapiens, UniProt Q14671 828-1176, C935I;R936F;Q939K)
# How it was run: as §1
# PUM1 PUF domain R1-KGT = PUM1 PUF domain R1-KGT (Homo sapiens, UniProt Q14671 828-1176, S863K;R864G;Q867T)
# How it was run: as §1
# PUM1 PUF domain R6-TWD = target: T1, PUM1 PUF domain R6-TWD (Homo sapiens, UniProt Q14671 828-1176, N1043T;Y1044W;Q1047D)
# T1 sequence: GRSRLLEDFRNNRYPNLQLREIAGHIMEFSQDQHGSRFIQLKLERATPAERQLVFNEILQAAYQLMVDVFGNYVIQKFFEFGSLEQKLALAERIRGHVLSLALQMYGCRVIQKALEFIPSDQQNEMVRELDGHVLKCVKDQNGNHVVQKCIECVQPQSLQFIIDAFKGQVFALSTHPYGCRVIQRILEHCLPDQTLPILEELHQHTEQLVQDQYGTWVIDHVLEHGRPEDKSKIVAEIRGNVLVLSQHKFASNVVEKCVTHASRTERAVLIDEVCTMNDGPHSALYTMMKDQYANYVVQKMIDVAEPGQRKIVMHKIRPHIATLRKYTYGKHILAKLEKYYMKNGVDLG
# How it was run: as §1
# PUM1 PUF domain R5-PHS = PUM1 PUF domain R5-PHS (Homo sapiens, UniProt Q14671 828-1176, C1007P;R1008H;Q1011S)
# How it was run: as §1
# PUM1 PUF domain R5-VNR = PUM1 PUF domain R5-VNR (Homo sapiens, UniProt Q14671 828-1176, C1007V;R1008N;Q1011R)
# How it was run: as §1
# PUM1 PUF domain R5-RLM = PUM1 PUF domain R5-RLM (Homo sapiens, UniProt Q14671 828-1176, C1007R;R1008L;Q1011M)
# How it was run: as §1
# PUM1 PUF domain R1-GFE = PUM1 PUF domain R1-GFE (Homo sapiens, UniProt Q14671 828-1176, S863G;R864F;Q867E)
# How it was run: as §1
# PUM1 PUF domain R1-RKK = PUM1 PUF domain R1-RKK (Homo sapiens, UniProt Q14671 828-1176, S863R;R864K;Q867K)
# How it was run: as §1
# PUM1 PUF domain R4-SPG = PUM1 PUF domain R4-SPG (Homo sapiens, UniProt Q14671 828-1176, N971S;H972P;Q975G)
# PUM1 PUF domain R4-SPG, sequence (Q14671 828-1176 N971S/H972P/Q975G): as the sequence (Q14671 828-1176 C935E/R936W/Q939A) above, with E108C, W109R, A112Q, N144S, H145P, Q148G counted along it
# How it was run: as §1
# PUM1 PUF domain R2-EWG = PUM1 PUF domain R2-EWG (Homo sapiens, UniProt Q14671 828-1176, N899E;Y900W;Q903G)
# How it was run: as §1
# PUM1 PUF domain R6-FRV = target: T2, PUM1 PUF domain R6-FRV (Homo sapiens, UniProt Q14671 828-1176, N1043F;Y1044R;Q1047V)
# T2 sequence: T1 sequence with T216F, W217R, D220V
# How it was run: as §1
# PUM1 PUF domain R5-GQC = PUM1 PUF domain R5-GQC (Homo sapiens, UniProt Q14671 828-1176, C1007G;R1008Q;Q1011C)
# How it was run: as §1
# PUM1 PUF domain R4-RMI = PUM1 PUF domain R4-RMI (Homo sapiens, UniProt Q14671 828-1176, N971R;H972M;Q975I)
# How it was run: as §1
# PUM1 PUF domain R5-DRN = PUM1 PUF domain R5-DRN (Homo sapiens, UniProt Q14671 828-1176, C1007D;Q1011N)
# How it was run: as §1
# PUM1 PUF domain R4-DFM = PUM1 PUF domain R4-DFM (Homo sapiens, UniProt Q14671 828-1176, N971D;H972F;Q975M)
# How it was run: as §1
# PUM1 PUF domain R8-KWF = PUM1 PUF domain R8-KWF (Homo sapiens, UniProt Q14671 828-1176, N1122K;Y1123W;Q1126F)
# How it was run: as §1
# PUM1 PUF domain R8-PYF = PUM1 PUF domain R8-PYF (Homo sapiens, UniProt Q14671 828-1176, N1122P;Q1126F)
# How it was run: as §1
sequence,measurement,setting,value
GGCUAGAACUAGUGGAUCCCCCGGCGCCCGGCGGCUCGAGCCCGGGUAAGUGUAAUUAGUCUGCAUGCCGCCGGGCGCCAUGCCUGCAGGUCGACUCUAGAAAACAUG,binding signal,PUM1 PUF domain R3-RTM,2.52 log2 enrichment (interaction score)
same,binding signal,PUM1 PUF domain R3-EWA,4.15 log2 enrichment (interaction score)
same,binding signal,PUM1 PUF domain R3-KFN,3.99 log2 enrichment (interaction score)
same,binding signal,PUM1 PUF domain R3-IFK,2.58 log2 enrichment (interaction score)
GGCUAGAACUAGUGGAUCCCCCGGCGCCCGGCGGCUCGAGCCCGGGUAAGUGUAAAUCGUCUGCAUGCCGCCGGGCGCCAUGCCUGCAGGUCGACUCUAGAAAACAUG,binding signal,PUM1 PUF domain R1-KGT,4.83 log2 enrichment (interaction score)
GGCUAGAACUAGUGGAUCCCCCGGCGCCCGGCGGCUCGAGCCCGGGUAAGUGAAAAUAGUCUGCAUGCCGCCGGGCGCCAUGCCUGCAGGUCGACUCUAGAAAACAUG,binding signal,PUM1 PUF domain R6-TWD,3.18 log2 enrichment (interaction score)
GGCUAGAACUAGUGGAUCCCCCGGCGCCCGGCGGCUCGAGCCCGGGUAAGUGUGAAUAGUCUGCAUGCCGCCGGGCGCCAUGCCUGCAGGUCGACUCUAGAAAACAUG,binding signal,PUM1 PUF domain R5-PHS,2.78 log2 enrichment (interaction score)
GGCUAGAACUAGUGGAUCCCCCGGCGCCCGGCGGCUCGAGCCCGGGUAAGUGUUAAUAGUCUGCAUGCCGCCGGGCGCCAUGCCUGCAGGUCGACUCUAGAAAACAUG,binding signal,PUM1 PUF domain R5-VNR,2.69 log2 enrichment (interaction score)
same,binding signal,PUM1 PUF domain R5-RLM,2.52 log2 enrichment (interaction score)
GGCUAGAACUAGUGGAUCCCCCGGCGCCCGGCGGCUCGAGCCCGGGUAAGUGUAAAUUGUCUGCAUGCCGCCGGGCGCCAUGCCUGCAGGUCGACUCUAGAAAACAUG,binding signal,PUM1 PUF domain R1-GFE,0.52 log2 enrichment (interaction score)
same,binding signal,PUM1 PUF domain R1-RKK,3.57 log2 enrichment (interaction score)
same,binding signal,PUM1 PUF domain R1-KGT,3.61 log2 enrichment (interaction score)
GGCUAGAACUAGUGGAUCCCCCGGCGCCCGGCGGCUCGAGCCCGGGUAAGUGUAUAUAGUCUGCAUGCCGCCGGGCGCCAUGCCUGCAGGUCGACUCUAGAAAACAUG,binding signal,PUM1 PUF domain R4-SPG,3.58 log2 enrichment (interaction score)
GGCUAGAACUAGUGGAUCCCCCGGCGCCCGGCGGCUCGAGCCCGGGUAAGUGUAAAGAGUCUGCAUGCCGCCGGGCGCCAUGCCUGCAGGUCGACUCUAGAAAACAUG,binding signal,PUM1 PUF domain R2-EWG,4.05 log2 enrichment (interaction score)
GGCUAGAACUAGUGGAUCCCCCGGCGCCCGGCGGCUCGAGCCCGGGUAAGUGUAAAUAGUCUGCAUGCCGCCGGGCGCCAUGCCUGCAGGUCGACUCUAGAAAACAUG,binding signal,PUM1 PUF domain R4-SPG,4.58 log2 enrichment (interaction score)
same,binding signal,PUM1 PUF domain R6-FRV,2.7 log2 enrichment (interaction score)
same,binding signal,PUM1 PUF domain R3-EWA,4.04 log2 enrichment (interaction score)
same,binding signal,PUM1 PUF domain R5-GQC,3.41 log2 enrichment (interaction score)
same,binding signal,PUM1 PUF domain R4-RMI,3.31 log2 enrichment (interaction score)
same,binding signal,PUM1 PUF domain R5-DRN,3.15 log2 enrichment (interaction score)
same,binding signal,PUM1 PUF domain R4-DFM,5.89 log2 enrichment (interaction score)
GGCUAGAACUAGUGGAUCCCCCGGCGCCCGGCGGCUCGAGCCCGGGUAAGUGUAAAAAGUCUGCAUGCCGCCGGGCGCCAUGCCUGCAGGUCGACUCUAGAAAACAUG,binding signal,PUM1 PUF domain R2-EWG,8.11 log2 enrichment (interaction score)
GGCUAGAACUAGUGGAUCCCCCGGCGCCCGGCGGCUCGAGCCCGGGUAAGCGUAAAUAGUCUGCAUGCCGCCGGGCGCCAUGCCUGCAGGUCGACUCUAGAAAACAUG,binding signal,PUM1 PUF domain R8-KWF,4.32 log2 enrichment (interaction score)
same,binding signal,PUM1 PUF domain R8-PYF,5.02 log2 enrichment (interaction score)
GGCUAGAACUAGUGGAUCCCCCGGCGCCCGGCGGCUCGAGCCCGGGUAAGUGUAAAUGGUCUGCAUGCCGCCGGGCGCCAUGCCUGCAGGUCGACUCUAGAAAACAUG,binding signal,PUM1 PUF domain R1-GFE,4.79 log2 enrichment (interaction score)
GGCUAGAACUAGUGGAUCCCCCGGCGCCCGGCGGCUCGAGCCCGGGUAAGUGUCAAUAGUCUGCAUGCCGCCGGGCGCCAUGCCUGCAGGUCGACUCUAGAAAACAUG,binding signal,PUM1 PUF domain R5-DRN,1.45 log2 enrichment (interaction score)
same,binding signal,PUM1 PUF domain R5-RLM,1.79 log2 enrichment (interaction score)
GGCUAGAACUAGUGGAUCCCCCGGCGCCCGGCGGCUCGAGCCCGGGUAAGUGUACAUAGUCUGCAUGCCGCCGGGCGCCAUGCCUGCAGGUCGACUCUAGAAAACAUG,binding signal,PUM1 PUF domain R4-SPG,2.11 log2 enrichment (interaction score)
same,binding signal,PUM1 PUF domain R4-DFM,5.35 log2 enrichment (interaction score)
GGCUAGAACUAGUGGAUCCCCCGGCGCCCGGCGGCUCGAGCCCGGGUAAGUGUAAGUAGUCUGCAUGCCGCCGGGCGCCAUGCCUGCAGGUCGACUCUAGAAAACAUG,binding signal,PUM1 PUF domain R3-EWA,4.37 log2 enrichment (interaction score)
